From the antibiotic and cytotoxicity screens of Wong et al. (2023)
Out of some 39,000 compounds screened, about 3,300 (8.5%) were called active. For the sample, actives were picked, then their nearest neighbours and some compounds at random.

system: HepG2; assay: cytotoxicity call (relative viability < 0.9); conditions: 10 µM

| SMILES | cytotoxicity call |
| --- | --- |
| C[C@H](CO)N1C[C@H](C)[C@H](CN(C)Cc2ccc(Cl)c(Cl)c2)Oc2ccc(NC(=O)Nc3ccc(F)cc3)cc2C1=O | active |
| C[C@@H]1CN([C@H](C)CO)C(=O)Cc2cc(NC(=O)CCCCCC(=O)Nc3ccccc3N)ccc2O[C@H]1CN(C)C(=O)Nc1ccccc1 | inactive |
| C[C@@H]1CN([C@H](C)CO)C(=O)c2cc(NS(C)(=O)=O)ccc2O[C@H]1CN(C)Cc1ccc(C(F)(F)F)cc1 | inactive |
| CCOC(=O)n1ncc(C#N)c1N | inactive |
| C[C@@H]1CN([C@H](C)CO)C(=O)c2cccc(NC(=O)Nc3ccccc3)c2O[C@H]1CN(C)C(=O)Nc1ccc(C(F)(F)F)cc1 | inactive |
| Cc1noc(C)c1NC(=O)Nc1ccc2c(c1)CC(=O)N([C@@H](C)CO)C[C@H](C)[C@@H](CN(C)S(=O)(=O)c1c(C)noc1C)O2 | inactive |
| C[C@@H]1CN([C@H](C)CO)C(=O)c2cc(NC(=O)Nc3ccc(F)cc3)ccc2O[C@@H](C)CCCCO[C@H]1CN(C)Cc1ccc(Cl)c(Cl)c1 | active |
| Cc1noc(C)c1S(=O)(=O)N(C)C[C@H]1OCCCC[C@H](C)Oc2ccc(NC(=O)Nc3ccc(C(F)(F)F)cc3)cc2C(=O)N([C@H](C)CO)C[C@@H]1C | inactive |
| Cn1c(CC#N)n[nH]c1=S | inactive |
| CCc1ccc(NC(=N)N=C(N)N)cc1 | inactive |
| CC(C)NC(=O)N(C)C[C@H]1Oc2c(NC(=O)Nc3ccc4c(c3)OCO4)cccc2C(=O)N([C@@H](C)CO)C[C@H]1C | inactive |
| O=C(Oc1cccc2cccnc12)c1ccccc1 | active |
| COCC(=O)Nc1ccc2c(c1)OC[C@H](C)N(C(=O)Cc1ccccn1)C[C@H](C)[C@H](OC)CN(C)C2=O | inactive |
| CN1CCN(C(=O)C[C@H]2CC[C@@H]3[C@H](COC[C@H](O)CN3C(=O)C3CCOCC3)O2)CC1 | inactive |
| COc1cccc(NC(=O)N[C@@H]2C=C[C@@H](CC(=O)N3CCOCC3)O[C@@H]2CO)c1 | inactive |
| C[C@@H]1CN([C@H](C)CO)S(=O)(=O)c2ccc(C3=CCCCC3)cc2O[C@H]1CN(C)Cc1cncnc1 | inactive |
| COCC#Cc1cnc2c(c1)C(=O)N([C@@H](C)CO)C[C@@H](C)[C@H](CN(C)C(=O)Nc1cc(F)ccc1F)O2 | inactive |
| C[C@H]1CN([C@@H](C)CO)C(=O)Cc2cc(NC(=O)Nc3cccc4ccccc34)ccc2O[C@H]1CN(C)Cc1ccncc1 | inactive |
